# Measurements: the supplement of paper PMC4022240
# ± gives the standard deviation.
# T1: HaloTag-ATRX ADD domain (163-292)
# T1 chain: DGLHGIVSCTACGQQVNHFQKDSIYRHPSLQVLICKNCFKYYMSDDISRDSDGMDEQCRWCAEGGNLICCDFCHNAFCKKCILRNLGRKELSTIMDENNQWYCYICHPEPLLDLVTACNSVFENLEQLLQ
# What was measured:
# Experiment in all cases: peptide microarray binding signal (635 nm), min-max normalized on array (fraction of array maximum); higher = stronger binding
# [1] = target: T1, HaloTag-ATRX ADD domain (163-292)
# Description: (§1)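 Histone 13-mer peptides were synthesized as cellulose conjugates with a C-terminal 20-atom PEG linker and printed in triplicate on nitrocellulose. The sequence given is the unmodified backbone; PTMs (Kme1/2/3, Kac, Sph/Tph, Rme/Rme2a/Rme2s, Rcit) are listed in the label and the 'peptide modifications' condition. Slides were probed at 4 °C for 1 h with biotin-labelled (HQ)5-HaloTag reader fusions (ATRX-ADD, ING2-PHD) then streptavidin-Alexa647, or with rabbit histone antibodies then anti-rabbit Alexa647. The mean 635 nm signal of the triplicate spots was scaled 0-1 between the lowest and highest values on each array.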
# [2] = target: HaloTag-ING2 PHD (mouse Ing2 200-280)
# Description: as §1
# [3] = target: anti-H3K4me3 antibody ab8580
# Description: as §1
# [4] = target: anti-H3K9me3 antibody ab8898
# Description: as §1
# [5] = peptide region: H2B 1-13, peptide modifications: H2BS6ph, binder concentration: 1:2,000 dilution
# [6] = peptide region: H2B 1-13, peptide modifications: H2BS6ph, binder concentration: 1:10,000 dilution
# [7] = peptide region: H2B 1-13, binder concentration: 1:2,000 dilution
# [8] = peptide region: H2B 1-13, binder concentration: 1:10,000 dilution
# [9] = peptide region: H2A 11-23, peptide modifications: H2AK13ac H2AK15ac H2AT16ph, binder concentration: 1:2,000 dilution
# [10] = peptide region: H2A 11-23, peptide modifications: H2AK13ac H2AK15ac H2AT16ph, binder concentration: 1:10,000 dilution
# [11] = peptide region: H2A 11-23, peptide modifications: H2AK13ac H2AK15ac, binder concentration: 1:2,000 dilution
# [12] = peptide region: H2A 11-23, peptide modifications: H2AK13ac H2AK15ac, binder concentration: 1:10,000 dilution
# [13] = peptide region: H2A 11-23, peptide modifications: H2AK13ac, binder concentration: 1:2,000 dilution
# [14] = peptide region: H2A 11-23, peptide modifications: H2AK13ac, binder concentration: 1:10,000 dilution
# [15] = peptide region: H2B 1-13, peptide modifications: H2BK5ac H2BK11ac, binder concentration: 1:2,000 dilution
# [16] = peptide region: H2B 1-13, peptide modifications: H2BK5ac H2BK11ac, binder concentration: 1:10,000 dilution
# [17] = peptide region: H2B 1-13, peptide modifications: H2BK5ac H2BS6ph, binder concentration: 1:2,000 dilution
# [18] = peptide region: H2B 1-13, peptide modifications: H2BK5ac H2BS6ph, binder concentration: 1:10,000 dilution
# [19] = peptide region: H2A 11-23, peptide modifications: H2AK15ac H2AT16ph, binder concentration: 1:2,000 dilution
# [20] = peptide region: H2A 11-23, peptide modifications: H2AK15ac H2AT16ph, binder concentration: 1:10,000 dilution
# [21] = peptide region: H2A 11-23, binder concentration: 1:2,000 dilution
# [22] = peptide region: H2A 11-23, binder concentration: 1:10,000 dilution
# [23] = peptide region: H2B 7-19, peptide modifications: H2BK11ac H2BK12ac H2BK15ac, binder concentration: 1:2,000 dilution
# [24] = peptide region: H2B 7-19, peptide modifications: H2BK11ac H2BK12ac H2BK15ac, binder concentration: 1:10,000 dilution
binder,measurement,setting,value
PEPAKSAPAPKKG [H2B 1-13 P E P A K Sph A P A P K K G],peptide microarray binding signal,"[1]; peptide region: H2B 1-13, peptide modifications: H2BS6ph, binder concentration: 50 nM",0.00342 ± 3.7e-05
same,peptide microarray binding signal,"[1]; peptide region: H2B 1-13, peptide modifications: H2BS6ph, binder concentration: 500 nM",0.00543 ± 0.00012
same,peptide microarray binding signal,"[2]; peptide region: H2B 1-13, peptide modifications: H2BS6ph, binder concentration: 10 nM",0.00346 ± 0.00017
same,peptide microarray binding signal,"[2]; peptide region: H2B 1-13, peptide modifications: H2BS6ph, binder concentration: 100 nM",0.00425 ± 0.00022
same,peptide microarray binding signal,[3]; [5],0.00245 ± 6.6e-05
same,peptide microarray binding signal,[3]; [6],0.000799 ± 8.3e-06
same,peptide microarray binding signal,[4]; [5],0.00068 ± 1e-05
same,peptide microarray binding signal,[4]; [6],0.000923 ± 9.6e-06
PEPAKSAPAPKKG [H2B 1-13 P E P A K S A P A P K K G],peptide microarray binding signal,"[1]; peptide region: H2B 1-13, binder concentration: 50 nM",0.00715 ± 0.00022
same,peptide microarray binding signal,"[1]; peptide region: H2B 1-13, binder concentration: 500 nM",0.00119 ± 0.0002
same,peptide microarray binding signal,"[2]; peptide region: H2B 1-13, binder concentration: 10 nM",0.00197 ± 0.00013
same,peptide microarray binding signal,"[2]; peptide region: H2B 1-13, binder concentration: 100 nM",0.00149 ± 7.7e-05
same,peptide microarray binding signal,[3]; [7],9.44e-05 ± 1e-06
same,peptide microarray binding signal,[3]; [8],0.000342 ± 7.5e-06
same,peptide microarray binding signal,[4]; [7],0.000257 ± 2.6e-05
same,peptide microarray binding signal,[4]; [8],0.000807 ± 2.9e-05
RAKAKTRSSRAGL [H2A 11-23 R A Kac A Kac Tph R S S R A G L],peptide microarray binding signal,"[1]; peptide region: H2A 11-23, peptide modifications: H2AK13ac H2AK15ac H2AT16ph, binder concentration: 50 nM",0.0063 ± 0.00011
same,peptide microarray binding signal,"[1]; peptide region: H2A 11-23, peptide modifications: H2AK13ac H2AK15ac H2AT16ph, binder concentration: 500 nM",0.0115 ± 0.00047
same,peptide microarray binding signal,"[2]; peptide region: H2A 11-23, peptide modifications: H2AK13ac H2AK15ac H2AT16ph, binder concentration: 10 nM",0.01009 ± 7e-05
same,peptide microarray binding signal,"[2]; peptide region: H2A 11-23, peptide modifications: H2AK13ac H2AK15ac H2AT16ph, binder concentration: 100 nM",0.0109 ± 0.00022
same,peptide microarray binding signal,[3]; [9],0.001265 ± 1e-05
same,peptide microarray binding signal,[3]; [10],0.00297 ± 7.6e-05
same,peptide microarray binding signal,[4]; [9],0.00107 ± 7.3e-05
same,peptide microarray binding signal,[4]; [10],0.00179 ± 3.4e-05
RAKAKTRSSRAGL [H2A 11-23 R A Kac A Kac T R S S R A G L],peptide microarray binding signal,"[1]; peptide region: H2A 11-23, peptide modifications: H2AK13ac H2AK15ac, binder concentration: 50 nM",0.00307 ± 8.1e-05
same,peptide microarray binding signal,"[1]; peptide region: H2A 11-23, peptide modifications: H2AK13ac H2AK15ac, binder concentration: 500 nM",0.00481 ± 0.00022
same,peptide microarray binding signal,"[2]; peptide region: H2A 11-23, peptide modifications: H2AK13ac H2AK15ac, binder concentration: 10 nM",0.0034 ± 8e-05
same,peptide microarray binding signal,"[2]; peptide region: H2A 11-23, peptide modifications: H2AK13ac H2AK15ac, binder concentration: 100 nM",0.00227 ± 5.8e-05
same,peptide microarray binding signal,[3]; [11],0.000359 ± 1.5e-05
same,peptide microarray binding signal,[3]; [12],0.000628 ± 6.7e-06
same,peptide microarray binding signal,[4]; [11],0.000529 ± 5.7e-05
same,peptide microarray binding signal,[4]; [12],0.000577 ± 1.6e-05
RAKAKTRSSRAGL [H2A 11-23 R A Kac A K T R S S R A G L],peptide microarray binding signal,"[1]; peptide region: H2A 11-23, peptide modifications: H2AK13ac, binder concentration: 50 nM",0.00351 ± 0.00033
same,peptide microarray binding signal,"[1]; peptide region: H2A 11-23, peptide modifications: H2AK13ac, binder concentration: 500 nM",0.00457
same,peptide microarray binding signal,"[2]; peptide region: H2A 11-23, peptide modifications: H2AK13ac, binder concentration: 10 nM",0.003641 ± 3.4e-05
same,peptide microarray binding signal,"[2]; peptide region: H2A 11-23, peptide modifications: H2AK13ac, binder concentration: 100 nM",0.0034 ± 0.00042
same,peptide microarray binding signal,[3]; [13],0.00051 ± 3.1e-05
same,peptide microarray binding signal,[3]; [14],0.00103 ± 2.8e-05
same,peptide microarray binding signal,[4]; [13],0.000378 ± 1.6e-05
same,peptide microarray binding signal,[4]; [14],0.00075 ± 2.9e-05
PEPAKSAPAPKKG [H2B 1-13 P E P A Kac S A P A P Kac K G],peptide microarray binding signal,"[1]; peptide region: H2B 1-13, peptide modifications: H2BK5ac H2BK11ac, binder concentration: 50 nM",0.00439 ± 0.00015
same,peptide microarray binding signal,"[1]; peptide region: H2B 1-13, peptide modifications: H2BK5ac H2BK11ac, binder concentration: 500 nM",0.00957 ± 0.00041
same,peptide microarray binding signal,"[2]; peptide region: H2B 1-13, peptide modifications: H2BK5ac H2BK11ac, binder concentration: 10 nM",0.00853 ± 0.00038
same,peptide microarray binding signal,"[2]; peptide region: H2B 1-13, peptide modifications: H2BK5ac H2BK11ac, binder concentration: 100 nM",0.0114 ± 0.0021
same,peptide microarray binding signal,[3]; [15],0.00251 ± 0.0019
same,peptide microarray binding signal,[3]; [16],0.00108 ± 3.8e-05
same,peptide microarray binding signal,[4]; [15],0.00198 ± 0.00033
same,peptide microarray binding signal,[4]; [16],0.00225 ± 0.0002
PEPAKSAPAPKKG [H2B 1-13 P E P A Kac Sph A P A P K K G],peptide microarray binding signal,"[1]; peptide region: H2B 1-13, peptide modifications: H2BK5ac H2BS6ph, binder concentration: 50 nM",0.00433 ± 0.00028
same,peptide microarray binding signal,"[1]; peptide region: H2B 1-13, peptide modifications: H2BK5ac H2BS6ph, binder concentration: 500 nM",0.00467 ± 0.0018
same,peptide microarray binding signal,"[2]; peptide region: H2B 1-13, peptide modifications: H2BK5ac H2BS6ph, binder concentration: 10 nM",0.00442 ± 0.0003
same,peptide microarray binding signal,"[2]; peptide region: H2B 1-13, peptide modifications: H2BK5ac H2BS6ph, binder concentration: 100 nM",0.00872 ± 0.0029
same,peptide microarray binding signal,[3]; [17],0.00217 ± 0.0016
same,peptide microarray binding signal,[3]; [18],0.000628 ± 1.3e-05
same,peptide microarray binding signal,[4]; [17],0.000332 ± 2.6e-05
same,peptide microarray binding signal,[4]; [18],0.000865 ± 2.4e-05
RAKAKTRSSRAGL [H2A 11-23 R A K A Kac Tph R S S R A G L],peptide microarray binding signal,"[1]; peptide region: H2A 11-23, peptide modifications: H2AK15ac H2AT16ph, binder concentration: 50 nM",0.006489 ± 4.3e-05
same,peptide microarray binding signal,"[1]; peptide region: H2A 11-23, peptide modifications: H2AK15ac H2AT16ph, binder concentration: 500 nM",0.0117 ± 0.00031
same,peptide microarray binding signal,"[2]; peptide region: H2A 11-23, peptide modifications: H2AK15ac H2AT16ph, binder concentration: 10 nM",0.00722 ± 0.0003
same,peptide microarray binding signal,"[2]; peptide region: H2A 11-23, peptide modifications: H2AK15ac H2AT16ph, binder concentration: 100 nM",0.0188 ± 0.00091
same,peptide microarray binding signal,[3]; [19],0.000925 ± 7.2e-05
same,peptide microarray binding signal,[3]; [20],0.00103 ± 2.8e-05
same,peptide microarray binding signal,[4]; [19],0.000513 ± 2.1e-05
same,peptide microarray binding signal,[4]; [20],0.000923 ± 2.5e-05
RAKAKTRSSRAGL [H2A 11-23 R A K A K T R S S R A G L],peptide microarray binding signal,"[1]; peptide region: H2A 11-23, binder concentration: 50 nM",0.00404 ± 4.2e-05
same,peptide microarray binding signal,"[1]; peptide region: H2A 11-23, binder concentration: 500 nM",0.00457 ± 5.4e-05
same,peptide microarray binding signal,"[2]; peptide region: H2A 11-23, binder concentration: 10 nM",0.003462 ± 3.2e-05
same,peptide microarray binding signal,"[2]; peptide region: H2A 11-23, binder concentration: 100 nM",0.00581 ± 0.00028
same,peptide microarray binding signal,[3]; [21],0.00125 ± 0.0004
same,peptide microarray binding signal,[3]; [22],0.000571
same,peptide microarray binding signal,[4]; [21],0.000257 ± 2.7e-06
same,peptide microarray binding signal,[4]; [22],0.000692 ± 7.3e-06
APAPKKGSKKAVT [H2B 7-19 A P A P Kac Kac G S Kac K A V T],peptide microarray binding signal,"[1]; peptide region: H2B 7-19, peptide modifications: H2BK11ac H2BK12ac H2BK15ac, binder concentration: 50 nM",0.00809 ± 0.00032
same,peptide microarray binding signal,"[1]; peptide region: H2B 7-19, peptide modifications: H2BK11ac H2BK12ac H2BK15ac, binder concentration: 500 nM",0.0163 ± 0.00026
same,peptide microarray binding signal,"[2]; peptide region: H2B 7-19, peptide modifications: H2BK11ac H2BK12ac H2BK15ac, binder concentration: 10 nM",0.0198 ± 0.0062
same,peptide microarray binding signal,"[2]; peptide region: H2B 7-19, peptide modifications: H2BK11ac H2BK12ac H2BK15ac, binder concentration: 100 nM",0.0125 ± 0.0012
same,peptide microarray binding signal,[3]; [23],0.0168 ± 0.0011
same,peptide microarray binding signal,[3]; [24],0.00325 ± 0.00019
same,peptide microarray binding signal,[4]; [23],0.00323 ± 0.00057
same,peptide microarray binding signal,[4]; [24],0.00248 ± 0.00015
